Measurements as given in PubChem BioAssay (NCATS).
Inconclusive results are not listed. Where a call stands in place of a potency, no number is given. Activity calls are given as the source filed them. Calls follow the shape of the dose curve; as a rule, active = well fitted cell-killing curve with a large enough effect; inconclusive = small, poorly fitted or top-dose-only effect; inactive = flat fitted curve, though single readings scatter.

What was measured:
[1] = Cell Viability - LYMP2-025 (AID 976);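 also: series mostly up to about 92 µM; cells exposed to compound for 24 h at 37 °C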
Outline: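 In qHTS format, LYMP2-025 lymphoblastoid cells in complete culture medium received compound for 24 hr; ATP-based CellTiter-Glo signal gave viability, with AC50 derived by Hill equation.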

[2] = Cell Viability - LYMP2-002 (AID 977);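 also: series mostly up to about 92 µM; compound exposure lasted 24 h at 37 °C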
Outline: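 Cytotoxicity is scored as concentration-dependent loss of cellular ATP in a human lymphoblastoid line after 24 hr compound treatment at 37 C. AC50 is obtained by modelling concentration-response data with the Hill equation.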

[3] = Cell Viability - LYMP2-006 (AID 978); also: series mostly up to about 92 µM; nearly all actives have a fitted effect of over 60% in size
Outline: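 qHTS, 1536-well; 2500 cells/well, 5 hr 37 C; cpd 24 hr 37 C; CellTiter-Glo 30 min RT; luminescence. Tetraoctylammonium bromide pos. ctrl. AC50 via Hill eqn.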

[4] = Cell Viability - LYMP2-007 (AID 979);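 also: cells exposed to compound for 24 h before reading; nearly all actives have a fitted effect of over 60% in size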
Outline: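 Acute toxicity is scored as a concentration-dependent fall in intracellular ATP in human lymphoblastoid cells treated 24 hr at 37 C, measured by luciferase luminescence; Hill-equation modelling yields AC50.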

[5] = Cell Viability - LYMP2-008 (AID 980);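 also: cells exposed to compound for 24 h at 37 °C; nearly all actives have a fitted effect of over 60% in size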
Outline: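 Acute cytotoxicity is scored as concentration-dependent loss of cellular ATP in a human lymphoblastoid line after 24 hr treatment at 37 C. ATP is quantified by luciferase luminescence.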

[6] = Cell Viability - LYMP2-010 (AID 981);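 also: cells exposed to compound for 24 hours at 37 °C; nearly all actives have a fitted effect of over 55% in size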; also: potency is read from the fitted curve at half-maximal effect
Outline: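 Acute toxicity is scored as a concentration-dependent loss of cellular ATP in human lymphoblastoid cells after 24 hr compound exposure in complete medium. Tetraoctylammonium bromide is the positive control.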

[7] = Cell Viability - LYMP2-012 (AID 982);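 also: cellular ATP by luciferase luminescence where a drop means cytotoxicity; cells exposed to compound for one day before reading; nearly all actives have a fitted effect of over 55% in size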
[8] = Cell Viability - LYMP2-014 (AID 983);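 also: series mostly up to about 92 µM; cells exposed to compound for 24 h at 37 °C; nearly all actives have a fitted effect of over 50% in size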
Outline: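 Decrease in intracellular ATP after 24 hr treatment at 37 C, measured by luciferase luminescence, indicated cytotoxicity. Concentration-response data were fitted with the standard Hill equation to give AC50.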

[9] = Cell Viability - LYMP2-016 (AID 984);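 also: cells exposed to compound for 24 hours at 37 °C; nearly all actives have a fitted effect of over 55% in size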
Source text: NIH Chemical Genomics Center [NCGC]
NIH Molecular Libraries Screening Centers Network [MLSCN]
National Institutes of Environmental Health Sciences [NIEHS]
National Toxicology Program [NTP]
We have developed a 1536-well cell-based assay for quantitative high throughput screening (qHTS) against a number of cell lines to determine in vitro cytotoxicity of small molecules. This particular assay uses a human lymphoblastoid cell line (LYMP2-016) purchased from Coriell Institute for Medical Research.
NCGC Assay Protocol Summary:
The CellTiter-Glo luminescent cell viability assay (Promega) is a homogeneous method to measure the number of viable cells in culture. The end point readout of this assay is based on quantitation of intracellular ATP, an indicator of metabolic activity, using the luciferase reaction. Luciferase catalyzes the oxidation of beetle Luciferin to oxyluciferin and light in the presence of ATP. The luminescent signal is proportional to amount of ATP present.
Using the CellTiter-Glo luminescent cell viability assay, the amount of cellular ATP was measured in the lymphoblastoid cell line with complete culture medium following compound treatment for 24 hours. The assay was performed in opaque white Kalypsys 1536-well plates. In the screen, tetraoctylammonium bromide was used as positive control. Library compounds were measured for their ability to cause acute toxicity in the cell line, as reflected by a decrease in intracellular ATP levels, in a concentration-dependent manner. […] AC50 values were determined from concentration-response data modeled with the standard Hill equation.
qHTS protocol for CellTiter Glo lymphoblastoid cellular assay
[Step] [Parameter] [Value] [Description]
1. Reagent; 5 uL; 2500 lymphoblastoid cells/well
2. Time; 5 hr; 37 C incubation
4. Controls; 23 nL; Tetraoctylammonium bromide 6.4pM to 92 uM
5. Time; 24 hr; 37 C incubation
6. Reagent; 5 uL; CellTiter Glo reagent
7. Time; 30 min; Room Temperature
8. Detection; Luminescence; Viewlux plate reader
Keywords: cell viability, cytotoxicity, lymphoblastoid cell line, luminescence, NTPHTS, NTPHTS_NCGC, NIEHS, DSSTox, MLSMR, MLSCN, NIH Roadmap, qHTS, NCGC

[10] = Cell Viability - LYMP2-018 (AID 985);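 also: compound exposure lasted 24 hr at 37 °C; nearly all actives have a fitted effect of over 50% in size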
Outline: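 Acute cytotoxicity is scored as a concentration-dependent drop in intracellular ATP after 24 hr exposure of the lymphoblastoid line in complete culture medium, measured by luciferase luminescence. Potency is expressed as AC50 from Hill modelling.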

SMILES | outcome [1] | outcome [2] | outcome [3] | outcome [4] | outcome [5] | Potency [6] | outcome [7] | outcome [8] | outcome [9] | outcome [10]
NC(=O)c1cnccn1 | inactive | inactive | inactive | inactive | inactive | inactive | inactive | inactive | inactive | inactive
O=c1[nH]cnc2[nH]ncc12 |  | inactive | inactive | inactive | inactive | inactive | inactive | inactive | inactive | inactive
NC(N)=NC(=O)c1nc(Cl)c(N)nc1N | inactive | inactive | inactive | inactive | inactive |  | inactive | inactive | inactive | inactive
CC(=O)Oc1ccccc1C(=O)O | inactive | inactive | inactive | inactive | inactive | inactive | inactive | inactive | inactive | inactive
Cn1cnc([N+](=O)[O-])c1Sc1ncnc2nc[nH]c12 | inactive | inactive |  |  |  | 39.8 µM (active) |  | inactive |  | 
CCCC(CCC)C(=O)O | inactive | inactive | inactive | inactive | inactive | inactive | inactive | inactive | inactive | inactive
NS(=O)(=O)c1cc2c(cc1Cl)NC=NS2(=O)=O | inactive | inactive | inactive | inactive | inactive | inactive | inactive | inactive | inactive | inactive
